A selection: hits, their analogues and other compounds. The true share with any hit is near 3.3%.
TPT1 inh = Candida albicans TPT1 enzyme inhibitors, primary screen, biochemical, fluorescence polarization; tRNA 2'-phosphotransferase TPT1 (Candida albicans SC5314); recombinant caTPT1, FP RNA substrate dephosphorylation; inhibition, % at 5 µM; hit rate 0.81% among 300,000;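 active = inhibition above the mean of all tested compounds plus 3 SD, set per screening campaign, cut at about 24% in these data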;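 note: plate controls were DMSO alone for no effect and ferristatin control at 100 nM for full effect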
Fh CTSL1 inh = Fasciola hepatica cathepsin L1 inhibitors, primary screen, counter-screen for PFM18AAP inhibitor project, biochemical, QFRET, fluorogenic peptide substrate. inhibition, % at 5.96 µM. recombinant F. hepatica cathepsin L1, Z-Leu-Arg-MCA fluorescence. AID 1906, 2009. hit rate 0.49% among 300,000;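 active = inhibition above the mean of all tested compounds plus 3 SD, set per screening campaign, cut at about 17% in these data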;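 note: 0% = plate median of test compound wells and 100% = 1 µM Z-Phe-Ala-diazomethylketone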
NRP1-CendR mod = modulators of CendR peptide binding to NRP-1, primary screen, biochemical, fluorescence polarization, uHTS; AID 602438, 2012; inhibition, % at 25 µM; Neuropilin-1 (Homo sapiens), O14786; FAM-RPARPAR peptide binding to NRP-1; hit rate 0.85% among 360,000;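 active = inhibition or corrected inhibition above about 18%, plus a signal ratio from 0.5 to 1.5, limit read from the data, passing the limit was not always enough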
Rpn11 block = Rpn11 (PSMD14) deubiquitinase inhibitors, primary screen, biochemical, fluorescence polarization, uHTS | 26S proteasome non-ATPase regulatory subunit 14 (Homo sapiens), O00487 | human 26S proteasome, Ub4-pepOG fluorescence polarization; 20S core pre-blocked with epoxomicin | inhibition, % at 20 µM | hit rate 0.59% among 360,000 | AID 588493, 2011;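 active = inhibition at 20 µM, scaled to each plate's controls, above about 33%, limit read from the data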
HNF4A DNA FP = change in binding of human HNF4A to DNA, primary screen, biochemical, fluorescence polarization, FITC-DNA. Hepatocyte nuclear factor 4-alpha (Homo sapiens), P41235. 1 h. activity change, % at 10 µM. hit rate 0.3% among 360,000. AID 1224865, 2016; in the data active = activity change above about 30%, passing the limit was not always enough
PHOSPHO1 block = PubChem AID 1565; recombinant PHOSPHO1, absorbance phosphatase assay; Phosphoethanolamine/phosphocholine phosphatase (Homo sapiens), Q8TCT1; inhibition, % at 13.3 µM; hit rate 1.1% among 290,000; in the data active = inhibition above about 60%
Target sequence (Q8TCT1 whole entry, looked up): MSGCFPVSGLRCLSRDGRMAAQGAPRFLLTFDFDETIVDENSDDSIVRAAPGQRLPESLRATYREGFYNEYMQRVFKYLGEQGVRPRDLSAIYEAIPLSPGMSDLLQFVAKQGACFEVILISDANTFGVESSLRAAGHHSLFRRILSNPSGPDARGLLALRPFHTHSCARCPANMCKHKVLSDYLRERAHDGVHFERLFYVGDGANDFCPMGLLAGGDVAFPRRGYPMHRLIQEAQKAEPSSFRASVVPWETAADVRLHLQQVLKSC
caTPT1 confirm = Candida albicans TPT1 inhibitors, confirmation, biochemical, fluorescence polarization, triplicate; hit rate 74% among 2,400; inhibition, % at 5 µM; recombinant caTPT1, RNase T1 coupled; shares compounds with TPT1 inh;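 active = inhibition above the primary screen limit, the mean inhibition of all tested compounds plus 3 SD, cut at about 25% in these data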
RNase T1 counter = RNase T1 inhibitors, counter-screen for TPT1 inhibitor project, biochemical, fluorescence polarization; inhibition, % at 5 µM; hit rate 83% among 2,400; RNase T1 cleavage, 1536-well; AID 2153, 2009; shares compounds with TPT1 inh;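 active = inhibition above the solvent-only control well mean plus 3 SD, limit set per screening run, cut at about 23% in these data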;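 note: plate controls were DMSO wells with enzyme for no effect and wells without RNase T1 for full effect; inhibitors block cleavage so intact labeled substrate keeps polarization high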
Target sequence (P00651 whole entry, looked up): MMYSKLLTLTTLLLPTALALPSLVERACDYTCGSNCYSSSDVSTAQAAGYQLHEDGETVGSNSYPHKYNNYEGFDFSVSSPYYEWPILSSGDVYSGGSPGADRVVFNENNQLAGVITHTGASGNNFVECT
* = called active by the depositor; / = not tested or not shown.

SMILES	TPT1 inh	Fh CTSL1 inh	NRP1-CendR mod	Rpn11 block	HNF4A DNA FP	PHOSPHO1 block	caTPT1 confirm	RNase T1 counter
O=C1CCC/C(=N/NC(=O)c2sc3ccccc3c2Cl)C1	98*	1	130	/	149	5	110*	108*
Cc1ccc(C2(C)NC(=O)N(CC(=O)N(C)CC(=O)Nc3cccc(F)c3)C2=O)cc1 (centres undefined)	/	/	6	-3	0	/	/	/
Nc1c(C(=O)Nc2ccc(S(=O)(=O)N3CCCC3)cc2)sc2nc3cc4c(cc3cc12)CCC4	39*	4	-38	20	5	-2	25*	34*
CCCCN(C(=O)CSc1ncn[nH]1)c1c(N)n(Cc2ccccc2)c(=O)[nH]c1=O	/	/	8	-2	4	/	/	/
CC(=O)c1sc(N/N=C\c2ccc(Br)cc2)nc1C	71*	3	-68	/	38*	-23	82*	88*
COc1ccc(/C=C/c2cc[n+](C(=O)Cc3ccccc3)cc2)cc1	26*	1	2	21	4	36	7	8
COc1cc(C=NO)nc(-c2ccccn2)c1	/	/	-13	8	1	/	/	/
CCOC(=O)Cc1cc(=O)n(-c2nc3ccccc3s2)[nH]1	28*	-3	-36	24	9	9	14	24*
Cc1ccc(S(=O)(=O)N2CCN(C(=O)COC(=O)Cc3cccc(C(F)(F)F)c3)CC2)c(C)c1	-2	-1	14	-1	1	/	/	/
O=C(COc1ccc2c3c(c(=O)oc2c1)CCC3)NCCN1CCOCC1	1	5	8	-7	3	38	/	/
COc1ccccc1-c1n[nH]c(=S)n1N	3	-2	-3	2	-1	-7	/	/
Cc1nnc(SCC(=O)N2CCC(C(N)=O)CC2)s1	3	-3	-1	-4	-2	8	/	/
O=C1NC(=O)C(c2cccs2)(c2cccs2)N1	-2	3	4	0	-6	32	/	/
CN1CCc2c(sc3c2C(=O)NC(c2cccs2)N3)C1 (centres undefined)	34*	2	-62	6	1	22	23	35*
CN1/C(=C\C=C(/C#N)C(=O)Nc2ccc(Cl)cc2)C(C)(C)c2ccccc21	112*	5	-153	38	66	-7	36*	52*
CCNc1ccc2noc3c2c1C(=O)c1ccccc1-3	-37	3	126	-156	-89	4	/	/
CCn1c(/C=C/c2ccc(O)cc2)nc2ccccc2c1=O	3	2	3	2	2	24	/	/
O=C(Nc1ccccc1)c1csc(-c2ccccc2)n1	-2	-1	1	-1	6	34	/	/
Cc1ccccc1-n1c(SCc2c(C)noc2C)nnc1-c1ccncc1	33*	3	-12	4	3	14	11	16
O=C(N/N=C/c1c(O)ccc2ccccc12)c1cccnc1	64*	-3	-135	/	43*	-3	99*	98*
COc1ccc(NC(=S)Nc2ccc3nc(C)c(C)nc3c2)cc1	-1	1	-2	8	-1	-113	/	/
CCc1ccccc1N(CC(=O)NC1CCCCC1)C(=O)CCCC(=O)Nc1ccccn1	0	-5	-4	8	2	28	/	/
COc1cccc(NC(=S)NNC(=O)Cn2nc(C(F)F)cc2C(F)F)c1	0	-1	5	-3	-2	36	/	/

Screening data deposited in PubChem by several laboratories.
